Experimental data from ChEMBL document CHEMBL4513216, “Probing the Open Global Health Chemical Diversity Library for Multistage-Active Starting Points for Next-Generation Antimalarials” (ACS Infect Dis, 2020).
Among all 69,000 compounds or so, about 8,600 (12%) showed an effect of 50% or more. Many of the other results were omitted from the sample, so strong results are more common in it than they were.

Test system: Plasmodium berghei
Experiment: Screen against P. berghei liver stage (PbLuc), transformed with Luciferase, at 10uM
Assay type: functional, HepG2
Settings: tested at 10 uM

In order of rising INHIBITION:
1. CS(=O)(=O)c1ccc(NC(=O)NCCC2=CCCCC2)cc1  -165%
2. CCCc1cc(C(=O)Nc2nc(SC)ns2)n(C)n1  -106.9%
3. CN(C(=O)CNc1ccc(C#N)cc1)C1CCCCC1  -87.7%
4. Cc1nn(C)c(N(C)C)c1CNCc1ccnc(N2CCCCC2)c1  -56.7%
5. CN1C[C@H]2CC[C@@H](CC1=O)N2C(=O)c1ccc(-c2ccccc2)[nH]c1=O  -45%
6. CN(C)C(=O)CN1CC[C@H]2CN(S(C)(=O)=O)C[C@@H]2C1=O  -41.8%
7. NC(=O)CN(Cc1ncc(-c2ccccc2)o1)C1CCCC1  -32%
8. Cc1cccn2c(CC(=O)N3CCC(Oc4ncccn4)CC3)cnc12  -30.3%
9. Cc1cnn(CC2CCCN2C(=O)c2cc(O)nc3ccccc23)c1 (stereo not given)  -29.8%
10. CN(Cc1nc(Cc2cccc(F)c2)no1)C1CCOCC1  -24.2%
11. COCCN1CC(C(=O)Nc2ccc3c(c2)CCC(=O)N3C)CC1=O (stereo not given)  -22.6%
12. Cc1cc(NS(=O)(=O)c2ccccc2F)ccc1-n1cccc1C(=O)O  -19.7%
13. Cc1ccc(C(=O)N2CCN(CC(C)O)CC2)cc1S(C)(=O)=O (stereo not given)  -19.6%
14. CC(C)N(C)Cc1noc2c1CN(C(=O)c1ccsc1)CC2  -18.5%
15. CC(C)n1c(=O)[nH]c2cn(-c3ccc(Br)cc3)c(=O)n21  -17.3%
16. COc1cccc(-c2cc(C(=O)NCCCC(F)(F)F)[nH]n2)c1  -16%
17. CCCc1nc(CN(CC)C(=O)c2onc3ccccc23)no1  -14.1%
18. Cc1ccc2nc(C(=O)N3CCC(CCn4cccn4)CC3)cn2c1  -14.1%
19. CC(C)N(C)Cc1cnc2n1CCN(C(=O)Cc1ccsc1)C2  -13%
20. CCCc1n[nH]c(C2CN(C(=O)c3cccc4cn[nH]c34)CCO2)n1 (stereo not given)  -11.9%
21. CCN1CC(COc2ccc(OC)cc2)Oc2ccncc2S1(=O)=O (stereo not given)  -10.3%
22. NS(=O)(=O)CCNC(=O)C1(c2ccc(Br)cc2)CC1  -8.19%
23. COc1cc(NC(=O)c2ccc(C)cc2C)c(C(=O)N(C)C)cc1OC  -7.36%
24. Cn1cccc1C(=O)N1CCn2nnc(COc3cccnc3)c2C1  -6.21%
25. CC(C)n1cc(CN2CCCN(C(=O)CC3CCCO3)CC2)cn1 (stereo not given)  -4.94%
26. Cc1cc(C)nc(C2(C)CCCN2CCO)n1 (stereo not given)  -4.6%
27. COCC(=O)Nc1ccc2c(c1)C1(CCOCC1)CN2CCF  -4.08%
28. Cc1nc(NC(C)C)nc2c1CN(Cc1nccn1C)CC2  -4.02%
29. Cc1ccc(S(=O)(=O)Nc2ccc(-n3cccc3C(=O)O)c(C)c2)s1  -3.16%
30. Cc1ccc(NC(=O)NCCc2ccncc2C)c(N(C)C)n1  -0.554%
31. Cc1c(S(=O)(=O)N2CCCC2c2nnc(-c3ccsc3)o2)cnn1C (stereo not given)  0.4%
32. O=C(NCC1CC2(CO1)CN(c1nncs1)C2)C1CCC1 (stereo not given)  1.36%
33. O=C(Cn1nc2ccccc2n1)N1CCCn2cncc2C1  1.37%
34. CC(C(=O)NCCOc1ccccc1)n1cncn1 (stereo not given)  2.97%
35. O=C(c1cncc(NCC2COc3ccccc3C2)n1)N1CCOCC1 (stereo not given)  3.13%
36. CC(C)Nc1nc2c(c(NC3CC3)n1)CN(C(=O)c1ccncc1)CC2  5.36%
37. COc1ccccc1OCC(=O)NCC(C)(O)c1ccccc1 (stereo not given)  9.79%
38. CCC(=O)Nc1ccc2c(c1)C1(CCOCC1)CN2CCF  10.4%
39. COc1ncc(NCc2cc(C#N)cs2)cc1C(N)=O  11.4%
40. Cc1n[nH]c(C)c1NC(=O)CN1CCN(c2nccs2)C(C)C1 (stereo not given)  14.4%
41. O=C(c1ccccc1F)N1C[C@H]2CCC[C@@]2(COCc2ccncc2)C1  15.4%
42. Cc1csc(NC(=O)C(C)Oc2ccc3c(c2)OCO3)n1 (stereo not given)  16.2%
43. N#Cc1ccc(CN(CC(N)=O)Cc2cccc(F)c2)cc1  17.1%
44. CCOCc1cccc(S(=O)(=O)Nc2ccn(CC)n2)c1  18.4%
45. Cn1cnc2c1C(COCc1ccccc1)N(Cc1ccccn1)CC2 (stereo not given)  18.5%
46. O=S(=O)(c1cc(F)ccc1F)N1CCCC1c1ccncc1 (stereo not given)  19.3%
47. NS(=O)(=O)CCNC(=O)C1(c2ccccc2)CC1  19.6%
48. N#Cc1ccccc1CN(CC(N)=O)C1CCCC1  20.9%
49. CC(C)Nc1nc2c(cc1C(=O)O)CCN(Cc1ccsc1)CC2  21.4%
50. CC(C)Nc1nc2c(c(N(C)C)n1)CCN(Cc1nccn1C)CC2  21.7%
51. O=S1(=O)c2cnccc2OC(COc2ccccc2)CN1CC1CC1 (stereo not given)  22.2%
52. CC(C)Nc1nc2c(c(NC3CC3)n1)CCN(C1CCOCC1)CC2  23.1%
53. CCOCC(O)CN1CCN(C(=O)C(C)(C)CC)CC1 (stereo not given)  24%
54. COc1ccc2nnc(CCC(=O)Nc3nc(C)c(C)s3)n2n1  24.2%
55. CN(CCCNC(=O)C1CCc2cn[nH]c2C1)c1ccccc1 (stereo not given)  24.3%
56. Cc1cnc(C(=O)N2CCN(c3ncc4c(n3)CCOC4)CC2)cn1  27.4%
57. CS(=O)(=O)NCCNC(=O)C1(c2ccc(F)cc2)CC1  27.6%
58. Cn1ccnc1CN1CCC2(CC1)CC(NC(=O)c1ccccn1)CO2 (stereo not given)  28.4%
59. COCCN1CC(O)CN(C(=O)c2ccc(SC)cc2)CC1=O (stereo not given)  29%
60. CN(CCCNC(=O)C1CCc2cn[nH]c2C1)c1ccc(F)cc1 (stereo not given)  31.2%
61. CCn1[nH]c(C)c2c(C(F)(F)F)cc(=O)nc1-2  31.7%
62. Cc1ccc(NC2CCN(C(=O)c3ccsc3)CC2)nn1  31.8%
63. Cc1ccccc1C(C)NC(=O)CSCC#N (stereo not given)  31.9%
64. Cc1nccn1CCCN1CCCC(c2nccn2C)C1 (stereo not given)  34.2%
65. COC[C@H]1CNC(=O)[C@@H]2CCN(Cc3ccc(F)cc3)CC[C@H]12  34.4%
66. O=C(CCS(=O)(=O)c1ccccc1)N1CCCC(n2cccn2)C1 (stereo not given)  34.5%
67. Cc1cnn(CCNCc2csc(-c3ccccc3)n2)c1  34.75%
68. CO[C@@H]1CCN(Cc2c(C)noc2C)[C@@H]2CN(Cc3ccco3)C[C@@H]21  35.5%
69. COCCCC1(CO)CCCN(C(=O)c2cnc3c(c2)CCCC3)C1 (stereo not given)  35.9%
70. CCN(CC1CCOC1)C(=O)Nc1ccc(N2CCOCC2)nc1 (stereo not given)  36.05%
71. CC(C)CN1CC[C@@H]2[C@H](CC1)N(C(=O)c1ccccc1)CCS2(=O)=O  36.9%
72. Cn1cc(CCC(=O)N2CCCN(c3ncccc3C#N)CC2)cn1  37.4%
73. CCN1CC2(CCOCC2)c2cc(NS(=O)(=O)CC)ccc21  38.5%
74. O=C(O)c1ccccc1CN1CCC2(Cc3ccccc3CNC2=O)C1 (stereo not given)  40%
75. Cc1nn(C)c(Cl)c1CNCc1cccnc1N1CCOCC1  41.8%
76. Cc1nccn1CCCN1CCCC(c2nccn2CC2CCC2)C1 (stereo not given)  41.8%
77. Cc1nn(C)cc1Cn1c(=O)cnc2ccccc21  43.4%
78. CC(C)(C)c1ccc(C2(C(=O)NCCCS(C)(=O)=O)CC2)cc1  43.5%
79. CN(C)C(=O)N1CC2(CCOCC2)c2cc(NC(=O)CCO)ccc21  45.2%
80. CS(=O)(=O)N1CCOCC2(CN(Cc3nccs3)CCO2)C1 (stereo not given)  45.2%
81. Cc1ccc(F)c(S(=O)(=O)N2CCCC2c2ccncc2)c1 (stereo not given)  45.3%
82. CCS(=O)(=O)Nc1ccc2c(c1)C1(CCOCC1)CN2C  46.6%
83. COCCC1(C(=O)O)CCCN(C(=O)c2cnc3c(c2)CCCC3)C1 (stereo not given)  47.1%
84. Cc1ccc(C(=O)NC2CCN(S(C)(=O)=O)CC2)c(=O)[nH]1  47.7%
85. CN(Cc1cc(C(C)(C)C)n[nH]1)C(=O)c1ccc2nccn2c1  48.3%
86. CCn1[nH]c(C)c2c(C(F)(F)C(F)(F)F)cc(=O)nc1-2  50.5%
87. O=C(NCCCSc1ccc(F)cc1)C1CCc2cn[nH]c2C1 (stereo not given)  50.8%
88. CCCC(=O)Nc1ccc2c(c1)C1(CCOCC1)CN2CCOC  52.1%
89. CCC(=O)Nc1ccc2c(c1)C1(CCOCC1)CN2CCOC  55.7%
90. Cc1ccc(S(=O)(=O)Nc2ccc(-n3cccc3C(=O)O)c(C)c2)cc1  56%
91. CC(C)(C)CN1CC(COc2ccccc2)Oc2ccncc2S1(=O)=O (stereo not given)  59.3%
92. Cc1nccn1CCCN1CCC(c2nccn2CC2CCC2)CC1  60.2%
93. CC(C)Nc1nc2c(c(NC3CC3)n1)CCN(Cc1nccn1C)CC2  60.3%
94. CC(C)(C)c1ccc(C2(C(=O)NCCS(C)(=O)=O)CC2)cc1  62.3%
95. COc1ccc(C2CCCN2S(=O)(=O)c2cc(F)ccc2F)cc1 (stereo not given)  62.6%
96. CC(C)Nc1nc2c(c(NC3CC3)n1)CN(C(=O)c1ccnnc1)CC2  65.9%
97. O=C(c1cnc2c(c1)CCC2)N1CCCC(CO)(CC2CC2)C1 (stereo not given)  68.4%
98. CC(C)(C)c1ccc(C2(C(=O)NCCS(N)(=O)=O)CC2)cc1  68.5%
99. Cc1cccn2c(CC(=O)N3CCC(CCn4cccn4)CC3)cnc12  71.3%
100. Cc1[nH]n(C)c2nc(=O)cc(C(F)(F)C(F)(F)F)c1-2  76.3%
101. COCCN1CC2(CCOCC2)c2cc(NC(=O)C3CC=CC3)ccc21  76.5%
102. CC(C)Nc1nc2c(c(NC3CC3)n1)CN(C(=O)c1ccsc1)CC2  79.2%
103. CC(C)Nc1nc2c(c(NC3CC3)n1)CN(C(=O)Cc1ccsc1)CC2  83.7%
104. N#Cc1ccc(CN(CC(N)=O)C2CCCC2)c(Br)c1  90.2%
105. N#Cc1ccc(CN(CC(N)=O)C2CCCC2)cc1  90.2%
